Reference: PubChem BioAssay (NCI)
Compounds without any hit were thinned out: in the full panel of roughly 79,000, 15% have a hit. A number with no mark means an inactive call. Active and inactive are the calls of the source. Cut-off read from the data, not from the text of the source: active = growth inhibition above about 70%; inactive = the rest.

Key:
[1] = NCI Yeast Anticancer Drug Screen. Data for the rad50 strain (AID 155);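 note: 0% = growth of vehicle-only cultures of the same strain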; settings: S. cerevisiae rad50 strain growth inhibition, active compounds read high
Procedure, shortened: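 Genetically altered yeast (DNA repair pathway); compound treatment; growth inhibition vs vehicle ctrl.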

[2] = NCI Yeast Anticancer Drug Screen. Data for the sgs1 mgt1 strain (AID 161);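 note: 0% = growth of cultures given vehicle only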; settings: S. cerevisiae sgs1 mgt1 strain, active compounds read high
Procedure, shortened: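 Read-out: growth inhibition vs vehicle controls. Cells: mutant yeast strain deficient in DNA damage repair.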

[3] = NCI Yeast Anticancer Drug Screen. Data for the cln2 rad14 strain (AID 165);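 note: 0% = growth equal to vehicle treated cultures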; settings: S. cerevisiae cln2 rad14 strain, active compounds read high
Procedure, shortened: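 cln2 rad14 yeast strain; compound exposure; growth inhibition read vs vehicle controls.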

[4] = NCI Yeast Anticancer Drug Screen. Data for the bub3 strain (AID 167); settings: S. cerevisiae bub3 mutant strain, active compounds read high
Procedure, shortened: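 Yeast carrying a defined mutation is treated with each compound, and growth is compared with that of vehicle-exposed cells to give inhibition.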

[5] = NCI Yeast Anticancer Drug Screen. Data for the mlh1 rad18 strain (AID 175); settings: S. cerevisiae mlh1 rad18 strain growth inhibition, active compounds read high
Procedure, shortened: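 Yeast w/ defined DNA-repair lesions; compound exposure; growth vs vehicle controls → % inhibition.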

[6] = at 5.0 µM (retest, dose inferred, filed as 0.5)
[7] = at 50.0 µM (retest, dose inferred, filed as 5.0)

Structure (SMILES) | growth inhibition [1, 6] | growth inhibition [1, 7] | growth inhibition ([1]; at 50.0 µM) | growth inhibition [2, 6] | growth inhibition [2, 7] | growth inhibition ([2]; at 50.0 µM) | growth inhibition [3, 6] | growth inhibition [3, 7] | growth inhibition ([3]; at 50.0 µM) | growth inhibition [4, 6] | growth inhibition [4, 7] | growth inhibition ([4]; at 50.0 µM) | growth inhibition [5, 6] | growth inhibition [5, 7] | growth inhibition ([5]; at 50.0 µM)
CCOC(=O)C1=C(C(=O)c2ccc(C)cc2)C(c2cccc([N+](=O)[O-])c2)C(C(=O)c2ccc(C)cc2)=C(C(=O)OCC)N1 | 4% | 55% | 60.6% | 8% | 47% | 61.1% | -3% | 2% | 19.3% | 2% | 61% | 76.2% (active) | 0% | -17% | 78.9% (active)
CC(C)(Cc1nocc1C(C)(C)CC#N)c1cc(CC(C)(C)C2(C)OCCO2)no1 | -4% | 0% | -9.6% | -8% | 1% | -7.8% | 2% | -6% | 25.3% | -7% | -6% | -47.8% | -3% | -4% | -9.8%
CCN1CCC(O)(/C=C/c2ccc(C)cc2)C(C(=O)/C=C/c2ccc(C)cc2)C1 (stereo not given) | 20% | 98% (active) | 90.1% (active) | -29% | 99% (active) | 91.2% (active) | 9% | 99% (active) | 91.8% (active) | 14% | 99% (active) | 90.6% (active) | 24% | 98% (active) | 92.7% (active)
